Data published in PubChem BioAssay AID1508601 (ICCB-Longwood Screening Facility, Harvard Medical School, 2020).
Among all 5,700 compounds or so, about 85 (1%) were called active. No stated cut-off is given here; in the data, active means p53-positive nuclei above about 36% (passing the limit was not always enough); inactive means the rest. The sample as a whole holds a higher share of actives than the screen did.

Legend:
[1] = p53 stabilisation in HPV-positive human cells, imaging, p53-positive nuclei imaging, 24 h, 48 h (AID 1508601); settings: 24/48 h
[2] = target: Cellular tumor antigen p53 (Homo sapiens) (UniProt P04637); experiment: as above; settings: 24/48 h, stronger effect = higher value
Cellular tumor antigen p53 (Homo sapiens), sequence (P04637 whole entry, looked up): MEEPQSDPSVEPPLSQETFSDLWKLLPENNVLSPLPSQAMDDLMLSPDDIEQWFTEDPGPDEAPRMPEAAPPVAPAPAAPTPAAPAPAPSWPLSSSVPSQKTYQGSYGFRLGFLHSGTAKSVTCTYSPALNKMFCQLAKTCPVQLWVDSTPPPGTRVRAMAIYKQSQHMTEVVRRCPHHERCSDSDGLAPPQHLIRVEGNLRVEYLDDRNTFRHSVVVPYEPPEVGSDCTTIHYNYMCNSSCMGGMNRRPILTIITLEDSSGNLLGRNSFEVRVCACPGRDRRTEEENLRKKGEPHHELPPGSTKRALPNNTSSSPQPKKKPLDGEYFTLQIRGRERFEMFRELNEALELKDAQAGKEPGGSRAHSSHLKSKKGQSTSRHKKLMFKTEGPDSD

[3] = measured here: cell number at 24 h, Library stock concentration: 10 mM
[4] = measured here: cell number at 48 h, Library stock concentration: 10 mM
[5] = Library stock concentration: 10 mM
[6] = measured here: p53 positive nuclei at 24 h, Library stock concentration: 10 mM
[7] = measured here: cell number at 24 h, concentration not given here
[8] = measured here: cell number at 48 h, concentration not given here
[9] = measured here: p53 positive nuclei at 24 h, concentration not given here
[10] = measured here: cell number at 24 h, Library stock concentration: 46 uM
[11] = measured here: cell number at 24 h, Library stock concentration: 278 uM
[12] = measured here: cell number at 24 h, Library stock concentration: 1.67 mM
[13] = measured here: cell number at 48 h, Library stock concentration: 46 uM
[14] = measured here: cell number at 48 h, Library stock concentration: 278 uM
[15] = measured here: cell number at 48 h, Library stock concentration: 1.67 mM
[16] = Library stock concentration: 46 uM
[17] = Library stock concentration: 278 uM
[18] = Library stock concentration: 1.67 mM
[19] = measured here: p53 positive nuclei at 24 h, Library stock concentration: 46 uM
[20] = measured here: p53 positive nuclei at 24 h, Library stock concentration: 278 uM
[21] = measured here: p53 positive nuclei at 24 h, Library stock concentration: 1.67 mM

With CCn1cnc2c(Nc3cccc(Cl)c3)nc(NC3CCCCC3N)nc21 (stereo unspecified) as the molecule, how does the nuclei count, normalised ([1]; measured here: cell number at 24 h, Library stock concentration: 80 uM) read?
Its nuclei count, normalised is 108%.

What about the nuclei count, normalised ([1]; measured here: cell number at 24 h, Library stock concentration: 400 uM) of the same molecule?
The nuclei count, normalised was 103%.

And the nuclei count, normalised ([1]; measured here: cell number at 24 h, Library stock concentration: 2 mM)?
Its nuclei count, normalised is 91.4%.

And the nuclei count, normalised [1, 3]?
Its nuclei count, normalised is 32.2%.

What about the nuclei count, normalised ([1]; measured here: cell number at 48 h, Library stock concentration: 80 uM) of the same molecule?
Its nuclei count, normalised is 110%.

What about the nuclei count, normalised ([1]; measured here: cell number at 48 h, Library stock concentration: 400 uM) of the same molecule?
Its nuclei count, normalised is 104%.

What about the nuclei count, normalised ([1]; measured here: cell number at 48 h, Library stock concentration: 2 mM) of the same molecule?
The nuclei count, normalised was 98.2%.

And the nuclei count, normalised [1, 4]?
The nuclei count, normalised was 21.9%.

What about the p53-positive nuclei, normalised ([2]; Library stock concentration: 80 uM) of the same molecule?
The p53-positive nuclei, normalised was -0.102% (inactive).

And the p53-positive nuclei, normalised ([2]; Library stock concentration: 400 uM)?
Its p53-positive nuclei, normalised is -0.0205% (inactive).

And the p53-positive nuclei, normalised ([2]; Library stock concentration: 2 mM)?
The p53-positive nuclei, normalised was 0.0322% (inactive).

And the p53-positive nuclei, normalised [2, 5]?
Its p53-positive nuclei, normalised is 61.8% (active).

What about the p53-positive nuclei, normalised ([2]; measured here: p53 positive nuclei at 24 h, Library stock concentration: 80 uM) of the same molecule?
The p53-positive nuclei, normalised was 0.0806%.

What about the p53-positive nuclei, normalised ([2]; measured here: p53 positive nuclei at 24 h, Library stock concentration: 400 uM) of the same molecule?
The p53-positive nuclei, normalised was 0.000598%.

What about the p53-positive nuclei, normalised ([2]; measured here: p53 positive nuclei at 24 h, Library stock concentration: 2 mM) of the same molecule?
The p53-positive nuclei, normalised was 0.126%.

What about the p53-positive nuclei, normalised [2, 6] of the same molecule?
The p53-positive nuclei, normalised was 48.5%.

What does the source list for CCCCCCCCCCCCCCCCOC[C@H](COP(=O)([O-])OCC[N+](C)(C)C)OC(C)=O?
nuclei count, normalised [1, 7]: 107%; nuclei count, normalised [1, 8]: 107%; p53-positive nuclei, normalised ([2]; concentration not given here): -0.0025% (inactive); p53-positive nuclei, normalised [2, 9]: -0.0227%

What does the source list for CCCCC/C=C\C/C=C\C/C=C\C/C=C\CCCC(=O)NC(CO)CO?
nuclei count, normalised [1, 7]: 103%; nuclei count, normalised [1, 8]: 109%; p53-positive nuclei, normalised ([2]; concentration not given here): 0.067% (inactive); p53-positive nuclei, normalised [2, 9]: -0.135%

Which results are given for CC1CN(Cc2ccc(F)cc2)CCN1C(=O)COc1ccc(Cl)cc1NC(N)=O (stereo unspecified)?
nuclei count, normalised [1, 10]: 113%; nuclei count, normalised [1, 11]: 111%; nuclei count, normalised [1, 12]: 113%; nuclei count, normalised [1, 3]: 116%; nuclei count, normalised [1, 13]: 112%; nuclei count, normalised [1, 14]: 110%; nuclei count, normalised [1, 15]: 112%; nuclei count, normalised [1, 4]: 112%; p53-positive nuclei, normalised [2, 16]: -0.174% (inactive); p53-positive nuclei, normalised [2, 17]: -0.135% (inactive); p53-positive nuclei, normalised [2, 18]: -0.0557% (inactive); p53-positive nuclei, normalised [2, 5]: -0.323% (inactive); p53-positive nuclei, normalised [2, 19]: 0.0345%; p53-positive nuclei, normalised [2, 20]: -0.0826%; p53-positive nuclei, normalised [2, 21]: -0.151%; p53-positive nuclei, normalised [2, 6]: 0.0332%

For COc1ccc2c3c([nH]c2c1)C(CC(C)C)N1C(=O)C(CCC(=O)OC(C)(C)C)NC(=O)C1C3 (stereo unspecified), which nuclei count, normalised [1, 10] is on record?
The nuclei count, normalised was 116%.

What about the nuclei count, normalised [1, 11] of the same molecule?
The nuclei count, normalised was 114%.

What about the nuclei count, normalised [1, 12] of the same molecule?
The nuclei count, normalised was 116%.

What about the nuclei count, normalised [1, 3] of the same molecule?
Its nuclei count, normalised is 118%.

What about the nuclei count, normalised [1, 13] of the same molecule?
The nuclei count, normalised was 111%.

And the nuclei count, normalised [1, 14]?
The nuclei count, normalised was 106%.

What about the nuclei count, normalised [1, 15] of the same molecule?
The nuclei count, normalised was 106%.

And the nuclei count, normalised [1, 4]?
The nuclei count, normalised was 108%.

What about the p53-positive nuclei, normalised [2, 16] of the same molecule?
The p53-positive nuclei, normalised was -0.285% (inactive).

What about the p53-positive nuclei, normalised [2, 17] of the same molecule?
The p53-positive nuclei, normalised was -0.0842% (inactive).

What about the p53-positive nuclei, normalised [2, 18] of the same molecule?
The p53-positive nuclei, normalised was -0.358% (inactive).

And the p53-positive nuclei, normalised [2, 5]?
Its p53-positive nuclei, normalised is -0.016% (inactive).

What about the p53-positive nuclei, normalised [2, 19] of the same molecule?
Its p53-positive nuclei, normalised is -0.0846%.

And the p53-positive nuclei, normalised [2, 20]?
Its p53-positive nuclei, normalised is 0.0359%.

And the p53-positive nuclei, normalised [2, 21]?
The p53-positive nuclei, normalised was -0.151%.

What about the p53-positive nuclei, normalised [2, 6] of the same molecule?
Its p53-positive nuclei, normalised is 0.0251%.

Which results are given for NOCCC(N)C(=O)O (stereo unspecified)?
nuclei count, normalised ([1]; measured here: cell number at 24 h, Library stock concentration: 500 nM): 99.2%; nuclei count, normalised ([1]; measured here: cell number at 24 h, Library stock concentration: 1.5 uM): 103%; nuclei count, normalised ([1]; measured here: cell number at 24 h, Library stock concentration: 4.6 uM): 103%; nuclei count, normalised ([1]; measured here: cell number at 24 h, Library stock concentration: 13.7 uM): 107%; nuclei count, normalised ([1]; measured here: cell number at 24 h, Library stock concentration: 41 uM): 111%; nuclei count, normalised ([1]; measured here: cell number at 24 h, Library stock concentration: 123 uM): 113%; nuclei count, normalised ([1]; measured here: cell number at 24 h, Library stock concentration: 370 uM): 115%; nuclei count, normalised ([1]; measured here: cell number at 24 h, Library stock concentration: 1.111 mM): 106%; nuclei count, normalised ([1]; measured here: cell number at 24 h, Library stock concentration: 3.333 mM): 110%; nuclei count, normalised [1, 3]: 97.4%; nuclei count, normalised ([1]; measured here: cell number at 48 h, Library stock concentration: 500 nM): 98.5%; nuclei count, normalised ([1]; measured here: cell number at 48 h, Library stock concentration: 1.5 uM): 106%; nuclei count, normalised ([1]; measured here: cell number at 48 h, Library stock concentration: 4.6 uM): 104%; nuclei count, normalised ([1]; measured here: cell number at 48 h, Library stock concentration: 13.7 uM): 112%; nuclei count, normalised ([1]; measured here: cell number at 48 h, Library stock concentration: 41 uM): 113%; nuclei count, normalised ([1]; measured here: cell number at 48 h, Library stock concentration: 123 uM): 115%; nuclei count, normalised ([1]; measured here: cell number at 48 h, Library stock concentration: 370 uM): 114%; nuclei count, normalised ([1]; measured here: cell number at 48 h, Library stock concentration: 1.111 mM): 108%; nuclei count, normalised ([1]; measured here: cell number at 48 h, Library stock concentration: 3.333 mM): 112%; nuclei count, normalised [1, 4]: 102%; p53-positive nuclei, normalised ([2]; Library stock concentration: 500 nM): -0.0211% (inactive); p53-positive nuclei, normalised ([2]; Library stock concentration: 1.5 uM): -0.092% (inactive); p53-positive nuclei, normalised ([2]; Library stock concentration: 4.6 uM): -0.0486% (inactive); p53-positive nuclei, normalised ([2]; Library stock concentration: 13.7 uM): -0.0639% (inactive); p53-positive nuclei, normalised ([2]; Library stock concentration: 41 uM): 0.121% (inactive); p53-positive nuclei, normalised ([2]; Library stock concentration: 123 uM): -0.0786% (inactive); p53-positive nuclei, normalised ([2]; Library stock concentration: 370 uM): -0.0673% (inactive); p53-positive nuclei, normalised ([2]; Library stock concentration: 1.111 mM): -0.0556% (inactive); p53-positive nuclei, normalised ([2]; Library stock concentration: 3.333 mM): -0.0652% (inactive); p53-positive nuclei, normalised [2, 5]: -0.0323% (inactive); p53-positive nuclei, normalised ([2]; measured here: p53 positive nuclei at 24 h, Library stock concentration: 500 nM): 0.111%; p53-positive nuclei, normalised ([2]; measured here: p53 positive nuclei at 24 h, Library stock concentration: 1.5 uM): -0.132%; p53-positive nuclei, normalised ([2]; measured here: p53 positive nuclei at 24 h, Library stock concentration: 4.6 uM): -0.00649%; p53-positive nuclei, normalised ([2]; measured here: p53 positive nuclei at 24 h, Library stock concentration: 13.7 uM): -0.187%; p53-positive nuclei, normalised ([2]; measured here: p53 positive nuclei at 24 h, Library stock concentration: 41 uM): 0.0689%; p53-positive nuclei, normalised ([2]; measured here: p53 positive nuclei at 24 h, Library stock concentration: 123 uM): -0.0424%; p53-positive nuclei, normalised ([2]; measured here: p53 positive nuclei at 24 h, Library stock concentration: 370 uM): 0.0115%; p53-positive nuclei, normalised ([2]; measured here: p53 positive nuclei at 24 h, Library stock concentration: 1.111 mM): 0.0344%; p53-positive nuclei, normalised ([2]; measured here: p53 positive nuclei at 24 h, Library stock concentration: 3.333 mM): -0.136%; p53-positive nuclei, normalised [2, 6]: -0.121%
